# Results taken from article PMC5540273 (PLoS ONE, 2017).
# What was measured:
# Details in all cases: concentration: 1 μM, replicates: in singlicate; n = 1
# ACVR2B = tested on: ACVR2B
# ACVRL1 = tested on: ACVRL1
# ADCK3 = tested on: T1, ADCK3
# T1 construct: gene CABC1
# ADCK4 = tested on: ADCK4
# AKT1 = tested on: AKT1
# AKT2 = tested on: AKT2
# AKT3 = tested on: AKT3
# ALK = tested on: ALK
# AMPK-alpha1 = tested on: T2, AMPK-alpha1
# T2 construct: gene PRKAA1
# AMPK-alpha2 = tested on: T3, AMPK-alpha2
# T3 construct: gene PRKAA2
# ANKK1 = tested on: ANKK1
# ARK5 = tested on: T4, ARK5
# T4 construct: gene NUAK1
# ASK1 = tested on: T5, ASK1
# T5 construct: gene MAP3K5
# ASK2 = tested on: T6, ASK2
# T6 construct: gene MAP3K6
# AURKA = tested on: AURKA
# AURKB = tested on: AURKB
# AURKC = tested on: AURKC
# AXL = tested on: AXL
# BIKE = tested on: T7, BIKE
# T7 construct: gene BMP2K
# BLK = tested on: BLK
# 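Note: KINOMEscan kinase panel screen.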
SMILES,%Inh (ACVR2B),%Inh (ACVRL1),%Inh (ADCK3),%Inh (ADCK4),%Inh (AKT1),%Inh (AKT2),%Inh (AKT3),%Inh (ALK),%Inh (AMPK-alpha1),%Inh (AMPK-alpha2),%Inh (ANKK1),%Inh (ARK5),%Inh (ASK1),%Inh (ASK2),%Inh (AURKA),%Inh (AURKB),%Inh (AURKC),%Inh (AXL),%Inh (BIKE),%Inh (BLK)
Cc1ccc(C(=O)Nc2ccc(Nc3ccnc4cc(-c5ccccn5)ccc34)cc2O)cc1.Cl [GW440146],25%,0%,0%,0%,0%,19%,0%,27%,4%,15%,33%,0%,0%,0%,29%,80%,90.1%,0%,39%,98.4%
COc1ccc(Nc2nccc(-c3cccc(NC(=O)c4cc5cc(F)ccc5[nH]4)c3)n2)cc1 [GSK1229782],19%,0%,8%,61%,0%,18%,31%,29%,34%,18%,0%,28%,0%,0%,16%,0%,66%,9%,57%,41%
Clc1cc(Cl)cc(Nc2ccnc(Nc3cc(Cl)cc(Cl)c3)n2)c1 [GSK175726],39%,43%,31%,3%,0%,0%,0%,18%,18%,0%,18%,8%,4%,3%,90%,0%,13%,2%,8%,6%
COc1ccc2nc(-c3cccc(C)n3)nc(Nc3ccncc3)c2c1 [GSK204919],0%,0%,25%,3%,0%,5%,0%,24%,0%,16%,0%,6%,8%,0%,0%,3%,6%,2%,3%,31%
COc1cccc(NC(=O)NC2CCN(c3ccnc(Nc4ccc(F)cc4)n3)C2)c1 (stereo not shown) [GSK1379721],4%,0%,1%,22%,0%,0%,0%,24%,0%,0%,4%,9%,8%,4%,21%,0%,8%,0%,0%,0%
O=C(Nc1n[nH]c2nc(-c3nccs3)c(Br)cc12)C1CCCC1 [SB-742609],11%,0%,0%,14%,0%,10%,1%,26%,0%,18%,0%,0%,0%,13%,0%,13%,11%,0%,0%,31%
Cc1ccc(-c2cc(-c3c[nH]nc3-c3ccccn3)ccn2)cc1 [GW684088],49%,0%,22%,37%,0%,0%,0%,16%,0%,0%,0%,94.7%,0%,0%,2%,0%,10%,5%,20%,0%
CC(C)(C)c1ccc(C(=O)Nc2cn3cc(Cl)ccc3n2)cc1,9%,0%,5%,0%,5%,0%,0%,3%,0%,16%,0%,0%,86%,0%,0%,64%,17%,0%,0%,0%
Cn1ccc2ncnc(Oc3cccc(C(=O)Nc4ccccc4)c3)c21,1%,0%,6%,17%,0%,0%,10%,0%,0%,0%,28%,14%,0%,0%,21%,0%,26%,3%,14%,1%
Cc1cccc(-c2nc(-c3ccc(S(C)(=O)=O)cc3)sc2-c2ccnc(NCCc3ccccc3)c2)c1,3%,0%,0%,12%,14%,6%,12%,0%,0%,17%,7%,11%,0%,0%,0%,14%,0%,0%,9%,16%
O=C(Nc1n[nH]c2nc(-c3nccs3)c(Br)cc12)C1CC1 [SB-742251],11%,0%,15%,19%,0%,1%,0%,26%,10%,8%,0%,0%,4%,21%,0%,31%,13%,15%,36%,0%
